HP1b binding inh = HTS for Inhibitors of HP1-beta Chromodomain Interactions with Methylated Histone Tails; Chromobox protein homolog 1 (Homo sapiens), P83916; 390,000 compounds, 0.56% hits; AID 540317, 2011; AlphaScreen HP1-beta / biotin-H3K9me3 peptide binding; Potency, µM (highest dose often 114 µM), hits mostly inhibitors; note: nearly all actives have a fitted effect of over 70% in size
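Compound inhibition of the preformed complex between 50 nM HP1-beta and 50 nM biotinylated H3K9me3 peptide was read by AlphaScreen. Buffer was PBS pH 7.4 with 0.01% Tween-20. Incubations ran 30 min at room temperature, with 10 ug/mL donor/acceptor beads.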
JMJD2A Tudor inh = qHTS Assay for Inhibitors of JMJD2A-Tudor Domain. Lysine-specific demethylase 4A (Homo sapiens), O75164. AlphaScreen JMJD2A-Tudor / H3K4me3 peptide binding. Potency, µM (doses to about 114 µM), hits mostly inhibitors. 390,000 compounds, 4.4% hits; note: nearly all actives have a fitted effect of over 50% in size
Target sequence (O75164 whole entry, looked up, the tested form may be a part): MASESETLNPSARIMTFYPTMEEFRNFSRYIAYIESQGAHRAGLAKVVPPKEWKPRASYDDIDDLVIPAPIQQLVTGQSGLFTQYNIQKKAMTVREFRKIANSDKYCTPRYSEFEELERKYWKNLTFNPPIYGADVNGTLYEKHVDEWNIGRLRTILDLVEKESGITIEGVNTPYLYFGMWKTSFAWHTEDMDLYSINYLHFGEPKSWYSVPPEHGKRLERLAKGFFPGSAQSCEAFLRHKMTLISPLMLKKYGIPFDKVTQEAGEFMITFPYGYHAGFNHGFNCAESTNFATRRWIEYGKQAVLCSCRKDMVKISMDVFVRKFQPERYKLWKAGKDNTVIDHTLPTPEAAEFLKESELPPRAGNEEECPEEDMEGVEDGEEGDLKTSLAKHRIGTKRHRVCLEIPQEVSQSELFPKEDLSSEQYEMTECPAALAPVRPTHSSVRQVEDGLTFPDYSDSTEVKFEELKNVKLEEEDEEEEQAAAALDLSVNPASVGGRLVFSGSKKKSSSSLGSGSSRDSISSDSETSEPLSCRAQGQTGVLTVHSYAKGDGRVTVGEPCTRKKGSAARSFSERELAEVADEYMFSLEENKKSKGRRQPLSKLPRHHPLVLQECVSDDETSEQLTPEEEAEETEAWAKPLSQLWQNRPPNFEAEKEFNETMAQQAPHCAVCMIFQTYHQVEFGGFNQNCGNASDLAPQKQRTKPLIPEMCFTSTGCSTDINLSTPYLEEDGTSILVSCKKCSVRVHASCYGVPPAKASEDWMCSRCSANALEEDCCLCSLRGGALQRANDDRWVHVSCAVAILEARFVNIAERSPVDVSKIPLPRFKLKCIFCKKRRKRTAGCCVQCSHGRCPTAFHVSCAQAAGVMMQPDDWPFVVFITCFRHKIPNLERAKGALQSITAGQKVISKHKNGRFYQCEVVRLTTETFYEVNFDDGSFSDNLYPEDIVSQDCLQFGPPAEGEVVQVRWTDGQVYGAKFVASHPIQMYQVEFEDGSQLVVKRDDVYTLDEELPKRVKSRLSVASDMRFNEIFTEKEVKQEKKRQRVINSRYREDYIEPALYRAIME
G9a block = qHTS Assay for Inhibitors of Histone Lysine Methyltransferase G9a; Histone-lysine N-methyltransferase EHMT2 (Homo sapiens), Q96KQ7; G9a H3K9 monomethylation, AlphaScreen, 2 h; Potency, µM (doses to about 102 µM), hits mostly inhibitors; 350,000 compounds, 8.8% hits; note: nearly all actives have a fitted effect of over 75% in size
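Chemiluminescent proximity detection of H3K9 monomethylation, read after 10 min bead incubation in the dark. Reaction: 20 nM G9a, 500 nM biotin-H3K9 peptide, 20 uM SAM cofactor, 2 h, room temperature, following 15 min enzyme-compound preincubation.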
BAZ2B block = qHTS Assay for Inhibitors of BAZ2B | Bromodomain adjacent to zinc finger domain protein 2B (Homo sapiens), Q9UIF8 | AlphaScreen BAZ2B-H3K14Ac peptide displacement | Potency, µM (titrated, usually from 114 µM), most hits filed as inhibitors | 360,000 compounds, 4.4% hits | AID 504333, 2011; note: nearly all actives have a fitted effect of over 60% in size
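Compounds, titrated to a top concentration of 110 uM, were incubated 30 min at room temperature with preformed BAZ2B/acetyl-K14 H3 peptide complex (50 nM each). Proximity signal was measured by AlphaScreen after 20 min with beads.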
Sfp inh = qHTS Assay for Inhibitors of Bacillus subtilis Sfp phosphopantetheinyl transferase (PPTase); Biochemical Sfp PPTase activity, qHTS; Potency, µM, most hits filed as inhibitors; 310,000 compounds, 3.5% hits; AID 1490, 2009;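 note: the enzyme is Sfp with the accession as filed and its product quenches rhodamine fluorescence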
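Fluorescence-quenching assay with 15 nM Sfp, 5 uM rhodamine-CoA and 12.5 uM BHQ-2-labelled ybbR peptide in pH 7.6 Hepes/MgCl2 buffer. Enzyme was pre-incubated with compound for 15 min at room temperature. Rate was taken from the 30-min fluorescence change (525/598 nm).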
Numbers stand for hits; [ ] = another dose, or the depositor's remark. Shown are actives, neighbours in structure and some others; about 12% of the full set was active somewhere. Calls come from the whole dose curve; as a rule, active = well fitted curve in the direction sought with a large enough effect; inconclusive = small, poorly fitted or top-dose-only effect, or another doubt; inactive = no such curve, though single readings can be large; an effect the other way counts as inactive or inconclusive.

COc1cccc(NC(=S)/C(=C(\[O-])c2ccc([N+](=O)[O-])cc2)[n+]2ccccc2)c1 was read as HP1b binding inh inactive, JMJD2A Tudor inh inactive[11.4 µM], G9a block 45µM, BAZ2B block 50µM and Sfp inh inconclusive.
`CN(C)S(=O)(=O)c1cccc(NC(=O)c2cc(=O)[nH]c(=O)[nH]2)c1` gave HP1b binding inh inactive, JMJD2A Tudor inh inconclusive, G9a block 1.1µM, BAZ2B block inconclusive and Sfp inh inconclusive.
For CCOc1cc(C(=S)N2CCCC2)ccc1OCc1ccccc1 the results were HP1b binding inh inactive, JMJD2A Tudor inh inactive, G9a block inactive, BAZ2B block inactive and Sfp inh inactive.
Fc1ccc(C2=CC(c3ccc(Br)o3)n3ncnc3N2)cc1 (configuration not stated) was read as HP1b binding inh inactive, JMJD2A Tudor inh 31.6µM, G9a block 8.91µM, BAZ2B block inactive and Sfp inh inactive.
Screening COc1ccc(SN=C2C(C)=CC(=O)C=C2C)cc1 returned HP1b binding inh inconclusive, JMJD2A Tudor inh inconclusive, G9a block 16µM, BAZ2B block inconclusive and Sfp inh inactive.
Cc1cccc(C(=O)Nc2ccc(C(=O)OCc3cc(=O)n4c5c(sc4n3)CCCC5)cc2)c1 was read as HP1b binding inh inactive, JMJD2A Tudor inh inactive, G9a block inactive and BAZ2B block inactive.
Screening CC/C(=N\NC(=O)c1ccc(N(C)C)cc1)c1ccccc1 returned HP1b binding inh inactive, JMJD2A Tudor inh inconclusive, G9a block 28.2µM, BAZ2B block inactive and Sfp inh inactive.
For CCOc1ccccc1Nc1nnc(SCC(=O)Nc2cccc(S(=O)(=O)NC3=NCCCCC3)c2)s1 the results were HP1b binding inh inactive, JMJD2A Tudor inh inactive, G9a block 39.8µM, BAZ2B block inactive and Sfp inh inconclusive.
O=C(c1c(O)cc(O)cc1O)C1c2c(cc(O)c3c2O[C@H](c2ccc(O)cc2)[C@@H](O)C3)OC1c1ccc(O)cc1 (some centres not stated) was read as HP1b binding inh inactive, JMJD2A Tudor inh inconclusive, G9a block inactive[2.33 µM] and BAZ2B block inconclusive.
O=c1c2cc([N+](=O)[O-])ccc2nc2n1CCCC2 was read as HP1b binding inh inactive, JMJD2A Tudor inh inactive, G9a block inactive, BAZ2B block inactive and Sfp inh inactive.
N.N.O=C(O)C1(C(=O)O)CCC1.[Pt] was read as G9a block 0.63µM and Sfp inh inactive.
For O=C(NC(=S)NNC(=O)c1cccs1)c1ccccc1 the results were HP1b binding inh inactive, JMJD2A Tudor inh inactive, G9a block 8.91µM, BAZ2B block inactive and Sfp inh inactive.
O=[N+]([O-])c1cc(-c2ccc(/C=N\n3cnnc3)o2)cc([N+](=O)[O-])c1 was read as HP1b binding inh inconclusive, JMJD2A Tudor inh inconclusive, G9a block 44.7µM, BAZ2B block inactive and Sfp inh inconclusive.
Cc1ccc(CNC(=O)c2cc(-c3ccc(Cl)cc3)on2)cc1 was read as HP1b binding inh inactive, JMJD2A Tudor inh inactive, G9a block inactive and BAZ2B block inactive.
Screening COc1ccc(CN2CCC3C=CCC(C(=O)O)C3C2=O)cc1OC (configuration not stated) returned HP1b binding inh inactive, JMJD2A Tudor inh inactive and Sfp inh inactive.
Screening COc1ccc(N2CCN(C(=O)c3nc(SC)ncc3Cl)CC2)cc1 returned HP1b binding inh inactive, JMJD2A Tudor inh inactive, G9a block 10µM and BAZ2B block inactive.
For O=C(Cn1cnc2sc(-c3ccccc3)cc2c1=O)NCc1ccccc1 the results were HP1b binding inh inactive, JMJD2A Tudor inh inactive, G9a block inconclusive, BAZ2B block inactive and Sfp inh inactive.
For Cc1cccc(C)c1NC(=O)CCCCCC1NC(=O)NC1C (configuration not stated) the results were HP1b binding inh inactive, JMJD2A Tudor inh inactive, G9a block 12.6µM, BAZ2B block 8.91µM and Sfp inh inactive.
Screening Cc1ccccc1-c1ccc(C(=O)Nc2cccc(F)c2)o1 returned HP1b binding inh inactive, JMJD2A Tudor inh inactive, G9a block 10µM, BAZ2B block inconclusive and Sfp inh inactive.
`NS(=O)(=O)c1ccc(NC(=O)N2c3ccccc3Sc3ccccc32)cc1` gave HP1b binding inh inactive, JMJD2A Tudor inh inactive, BAZ2B block 50µM and Sfp inh inactive.
CC(C)CN(C(=O)CSc1nnc(-c2cccs2)n1N)c1c(N)n(Cc2ccccc2)c(=O)[nH]c1=O was read as HP1b binding inh inactive, JMJD2A Tudor inh inactive, G9a block 50.1µM and BAZ2B block inactive.
CC1=C(c2ccc(C(C)C)cc2)S(=O)(=O)N=C1N1CCC(C(=O)NCc2ccco2)CC1 was read as HP1b binding inh inactive, JMJD2A Tudor inh inactive, G9a block inactive and BAZ2B block inactive.
COc1ccc(S(=O)(=O)NCc2ccncc2)cc1NC(=O)c1ccccc1 was read as HP1b binding inh inactive, JMJD2A Tudor inh inactive, G9a block inactive[0.501 µM] and BAZ2B block inactive.
For COc1cc(NC(=O)CCc2ccccc2)nc(OC)n1 the results were HP1b binding inh inactive, JMJD2A Tudor inh inactive, G9a block inactive, BAZ2B block inactive and Sfp inh inactive.
Screening COc1ccc(C2C(C(=O)c3ccco3)=C(O)C(=O)N2CC2CCCO2)c(OC)c1 (configuration not stated) returned HP1b binding inh inactive, JMJD2A Tudor inh inconclusive, G9a block inconclusive, BAZ2B block inactive and Sfp inh inactive.
Screening CCOC(=O)c1[nH]c2ccc(OC)cc2c1NC(=O)c1ccc(OC)c(OC)c1 returned HP1b binding inh inactive, JMJD2A Tudor inh inactive, G9a block 50.1µM, BAZ2B block inactive and Sfp inh inactive.
Screening CCCn1c(SCCc2ccccc2)nc2c1c(=O)[nH]c(=O)n2C returned HP1b binding inh inactive, JMJD2A Tudor inh inactive, G9a block inconclusive, BAZ2B block inactive and Sfp inh inactive.
O=C(NC1CCS(=O)(=O)C1)C1CCCCN1S(=O)(=O)c1ccc(Cl)cc1 (configuration not stated) was read as HP1b binding inh inactive, JMJD2A Tudor inh inactive, G9a block 28µM, BAZ2B block inactive and Sfp inh inactive.
Screening CCc1c(C)[nH]n(-c2nc(-c3cccc([N+](=O)[O-])c3)cs2)c1=O returned HP1b binding inh inactive, JMJD2A Tudor inh inconclusive, G9a block inactive, BAZ2B block inactive and Sfp inh inactive.
For O=C(OCC(=O)N1CCCc2ccccc21)c1ccc(S(=O)(=O)C(F)F)cc1 the results were HP1b binding inh inactive, JMJD2A Tudor inh inactive, G9a block 50µM and BAZ2B block inactive.
For O=C(NCC1CCCO1)C(c1cccs1)N(Cc1ccccc1Cl)C(=O)c1ccc(-c2ccccc2)[nH]1 (configuration not stated) the results were HP1b binding inh inactive, JMJD2A Tudor inh inconclusive, G9a block inconclusive, BAZ2B block inconclusive and Sfp inh inactive.
Screening COc1cc(C(C)=O)ccc1OCc1cn(CC(=O)c2ccc(O)cc2)nn1 returned HP1b binding inh inactive and JMJD2A Tudor inh 22.4µM.
